HCV inh – inhibitors of hepatitis C virus infection | Huh7.5.1 HCVcc-Cre infection, luciferase reporter, 44 h | Potency, µM (titrated, usually from 41.8 µM), usual class: inhibitors | 340,000 compounds, 3.4% hits | AID 651820
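HCVcc-Cre virus at an moi near 0.5 was added right after compound to cells cultured 4 h from seeding (1,000 cells/well). Luciferase activity was determined 44 h later, 15 min after substrate addition at RT.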
Pf growth 96h – P. falciparum growth inhibition at 96 hours; P. falciparum luciferase reporter growth, 96 h; Potency, µM (titrated, usually from 28.7 µM), usual class: inhibitors; 320,000 compounds, 6.9% hits; AID 504834
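Luminescence readout: decreased luciferase signal marks inhibited growth of reporter-expressing P. falciparum in infected red cells (2% hematocrit, 0.05% parasitemia final), exposed to compound two generations (96 h, 37 C, 5% CO2).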
AmpC inh detg – blocks E. coli AmpC beta-lactamase in detergent assay | P00811 | AmpC hydrolysis of nitrocefin, absorbance 480 nm, 0.01% Triton | AID 485294 | 370,000 compounds, 0.041% hits | Potency, µM (titrated, usually from 114 µM), hits mostly inhibitors; also: nearly all actives have a fitted effect of over 25% in size
Target sequence (P00811 whole entry, looked up): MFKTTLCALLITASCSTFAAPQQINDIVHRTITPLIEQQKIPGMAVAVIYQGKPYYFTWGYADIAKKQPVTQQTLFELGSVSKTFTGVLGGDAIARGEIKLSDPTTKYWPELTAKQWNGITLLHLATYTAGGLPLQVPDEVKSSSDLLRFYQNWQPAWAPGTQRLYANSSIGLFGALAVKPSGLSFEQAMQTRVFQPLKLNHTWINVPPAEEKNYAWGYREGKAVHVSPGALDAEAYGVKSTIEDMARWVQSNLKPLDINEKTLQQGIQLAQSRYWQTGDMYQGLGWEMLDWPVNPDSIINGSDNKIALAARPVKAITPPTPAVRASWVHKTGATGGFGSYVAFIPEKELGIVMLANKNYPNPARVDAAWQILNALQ
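20 mM phosphate pH 7.0 + 0.01% (detergent screen) or 0.0001% Triton X-100; 5.3 nM AmpC reagent; cpd preinc 15 min RT; nitrocefin (800 uM stock) to start; A480 q20 s × 4 min; Activity was normalised to no-enzyme and no-compound control wells.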
AmpC inh no detg – AmpC beta-lactamase inhibition without detergent; AID 485341; Potency, µM (doses to about 57.1 µM), hits mostly inhibitors; 330,000 compounds, 0.52% hits; AmpC nitrocefin hydrolysis, absorbance 480 nm, 0.0001% Triton; P00811; also: nearly all actives have a fitted effect of over 20% in size
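20 mM phosphate pH 7.0 + 0.01% (detergent screen) or 0.0001% Triton X-100; 5.3 nM AmpC reagent; cpd preinc 15 min RT; nitrocefin (800 uM stock) to start; A480 q20 s × 4 min; Activity was normalised to no-enzyme and no-compound control wells.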
AMA1-RON2 inh – AMA1-RON2 (P. falciparum) interaction inhibition. 360,000 compounds, 0.2% hits. AlphaScreen AMA1-biotinylated RON2 peptide binding. Potency, µM (top dose mostly 58.2 µM), usual class: inhibitors. AID 720542; also: nearly all actives have a fitted effect of over 45% in size
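AMA1 (3D7) with his tag at 25 nM final met compounds first, then biotinylated RON2 peptide at 25 nM; detection used donor plus acceptor beads, 10 µg/mL apiece, read by AlphaScreen after 30 min at room temperature.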
Pf growth 48h – P. falciparum growth inhibition at 48 hours (one generation). 310,000 compounds, 5.9% hits. P. falciparum luciferase growth in erythrocytes, 48 h. Potency, µM (doses to about 28.7 µM), usual class: inhibitors
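In quantitative HTS format, infected erythrocytes bearing luciferase-reporter parasites were treated for a single generation at 37 C. Luminescence after adding detection reagent served as the growth measure.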
A number is an active result; . = inactive; ? = inconclusive; / = no result given; [ ] = another dose, or the depositor's remark. Most compounds without a hit are left out; they make up all but 11% or so of the library. Calls follow the shape of the dose curve; as a rule, active = well fitted curve in the direction sought with a large enough effect; inconclusive = small, poorly fitted or top-dose-only effect, or another doubt; inactive = no such curve, though single readings can be large; an effect the other way counts as inactive or inconclusive.

SMILES	HCV inh	Pf growth 96h	AmpC inh detg	AmpC inh no detg	AMA1-RON2 inh	Pf growth 48h
Cc1cccc(S(=O)(=O)N(CC(=O)Nc2ccccc2C)Cc2ccco2)c1	.	11.7µM	.	.	.	/
CCc1nnc(SCc2nc(-c3ccccc3F)oc2C)c2cc3sccc3n12	/	/	.	/	/	/
CCCCn1nc(C(=O)N[C@@H](CCSC)c2nc3ccccc3[nH]2)c2ccccc2c1=O	?	12µM	.	/	.	?
CC(C)CC(NC(=O)C(CO)NC(=O)C1CCC(=O)N1)C(N)=O (stereo not drawn)	.	10µM	.	.	.	.
CCN1CCN(C2=C(NS(=O)(=O)c3ccc(Br)cc3)C(=O)c3ccccc3C2=O)CC1	?	?	.	.	.	2.62µM
COCCN(C(=O)COC(=O)C12CC3CC(CC(Cl)(C3)C1)C2)c1c(N)n(Cc2ccccc2)c(=O)[nH]c1=O	.	?	?	.	.	12µM
CCOC(=O)C1(CC2CC2)CCN(Cc2cn(C)c3ccccc23)CC1	10µM	.	.	.	.	?
CCOc1ccc(C(=O)N2CCC(c3nnc(-c4ccccc4OC)o3)CC2)cc1	/	/	.	/	/	/
Cc1nc(-c2ccc(F)cc2)c(CC(=O)N(C)CC(=O)Nc2ccccc2C(F)(F)F)s1	?	.	?	.	.	.
N#C/C(=C\c1c(N2CCCCC2)nc2ccccn2c1=O)S(=O)(=O)c1ccccc1	.	5.22µM	.	.	?	.
CNC(=O)c1cccc(NC(=O)C(C)c2ccc3cc(OC)ccc3c2)c1 (stereo not drawn)	.	?	.	.	.	?
Cc1ccc(S(=O)(=O)NC(C(=O)OCC(=O)NC2CCS(=O)(=O)C2)C(C)C)cc1 (stereo not drawn)	.	10µM	.	.	.	.
Cc1ccc(N(C(C)C(=O)Nc2cc(Cl)ccc2Oc2ccccc2)S(C)(=O)=O)cc1 (stereo not drawn)	.	7.4µM	.	.	.	4.7µM
CCCc1nc2ccccc2c(=O)n1/N=C/c1ccc(O)cc1	?	?	.	.	.	11.7µM
CC(OC(=O)c1ccccc1NCCO)C(=O)Nc1ccc(S(=O)(=O)N2CCOCC2)cc1 (stereo not drawn)	8.9µM	.	.	.	.	?
COc1ccc(C2=NN(CC(=O)NCCc3ccc(OC)c(OC)c3)C(=O)CC2)cc1	/	/	.	/	/	/
COc1cccc(OCCCN2CCN(S(=O)(=O)c3ccc(NC(C)=O)cc3)CC2)c1	13µM	?	.	.	.	/
Cc1cccc(OC2CCN(Cc3c(C(=O)N4CCCC4)nc4ccccn34)CC2)c1	.	?	.	.	.	.
CCOc1ccccc1NC(=O)COc1coc(CN2CCCc3ccccc32)cc1=O	13µM	?	.	.	?	13µM
O=C(NC1CCc2ccccc21)c1cc(COc2ccc(F)cc2F)on1 (stereo not drawn)	?	.	.	.	.	.
Cc1cc(C(=O)CSc2nnc(-c3ccco3)o2)c(C)n1-c1ccc2c(c1)OCCO2	13µM	12µM	.	.	.	/
Cc1ccc2ccc[n+](Cc3ccccc3)c2c1	?	0.52µM	.	.	.	0.41µM
CC(=O)c1sc(NC(=O)c2cc(=O)c3ccccc3o2)nc1C	.	.	.	.	.	.
COc1ccc(OC)c(CCNC(=O)c2ccc3c(c2)c(C)c(C)n3Cc2ccccc2)c1	/	/	.	/	/	/
COc1ccc(CNCCC(c2ccc(OC(C)C)cc2)c2ccccc2OC)cc1 (stereo not drawn)	?	?	.	.	.	?
CC(C)(C)NC(=O)c1ccc(Sc2ccccc2)c([N+](=O)[O-])c1	?	?	.	.	.	10.4µM
CC(C)C(c1nnnn1Cc1ccco1)N1CCN(C2CCCC2)CC1 (stereo not drawn)	.	.	.	.	.	.

Assay outcomes as filed in PubChem.
